In PubChem BioAssay (EPA / NIEHS):
More than one record can exist for a structure, and the calls need not agree. The source made the active and inactive calls. The calls were made as follows: active = hit-call score of the fitted dose curve at least 0.9, where 1 is the maximum; inactive = score below 0.9.

test: APR_HepG2_p53Act_1hr: Apredica 1-hour HepG2 Assay for p53 Activation (AID 2282671); conditions: high-content imaging, actives raise or lower the signal
Procedure: APR_HepG2_1hr is a cell-based, multiplexed-readout assay that uses HepG2, a human liver cell line, with measurements taken at 1 hour after chemical dosing in a 384-well plate.APR_HepG2_p53Act_1hr is one of 10 assay component(s) measured or calculated from the APR_HepG2_1hr assay. It is designed to make measurements of dna content, a form of viability reporter, as detected with fluorescence intensity signals by HCS Fluorescent Imaging technology.Data from the assay component APR_HepG2_p53Act_1hr was analyzed into 1 assay endpoint. This assay endpoint, APR_HepG2_p53Act_1hr, was analyzed with bidirectional fitting relative to DMSO as the negative control and baseline of activity. Using a type of viability reporter, measures of protein for gain or loss-of-signal activity can be used to understand the signaling at the pathway-level as they relate to the gene TP53. Furthermore, this assay endpoint can be referred to as a primary readout, because this assay has produced multiple assay endpoints where this one serves a signaling function. To generalize the intended target to other relatable targets, this assay endpoint is annotated to the dna binding intended target family, where the subfamily is tumor suppressor.
Cells were treated with dimethyl sulfoxide (DMSO) as a solvent control at a final concentration of 0.5% v/v or with compounds in DMSO with a resulting final DMSO concentration of 0.5% v/v. Compound treatment was done at concentrations of 0.39, 0.78, 1.56, 3.12, 6.24, 12.5, 25, 50, 100, and 200 uM in duplicate on each plate. Cells were treated with compounds for 1, 24, or 72 hr. Carbonyl […] m-chloro-phenylhydrazone (CCCP) and taxol were used as positive controls for mitochondrial function and cytoskeletal stability, respectively; DMSO served as the negative control for this experiment. Cells were fixed by the direct addition of 50 uL formaldehyde in Hank's Balanced Salt Solution (HBSS) to a final concentration of 3.7%. After incubation in the fixation medium for 30 min at room temperature (293-298 K), cells were rinsed twice with HBSS and treated with cell permeabilization buffer (16 uL of 0.5% Triton X-100) for 10 min at room temperature (293-298 K) before labeling. For mitochondrial membrane potential and mitochondrial measurements, pre-fixed cells were incubated with 50 uL of MitoTracker Red CMXRos (Invitrogen) at a concentration of 250 nM for 30 min before fixation. In the remaining cases, post-fixed cells were labeled by incubation with a multiplexed mixture of primary antibodies in HBSS for 60 min at room temperature (293-298 K) to detect immunoreactivity of c-Jun (1:500), phospho-histone H3 (1:100), phospho-histone H2A.x (1:200), p53 (1:400), alpha-tubulin (1:200) and Hoechst 33342 (2 ug/mL). Cells were labeled for multiplexed imaging on two separate plates: a) Hoechst 33342, MitoTracker Red, phospho-histone H3, and alpha-tubulin, and b) Hoechst 33342, phospho-histone H2A.x, and c-Jun. A final rinse with HBSS (50 uL) was performed before analysis. The primary and secondary antibodies for the proteins were phospho-histone H3 (rabbit anti-phospho-histone H3 and FITC-donkey anti-rabbit IgG), phospho-histone H2A.x (mouse anti-phospho-histone H2A.x and FITC-donkey anti-mouse IgG), c-Jun (rabbit anti-phospho-c-Jun and Cy3-donkey anti-rabbit IgG), p53 (sheep anti-p53 and Cy5-donkey anti-sheep IgG), alpha-tubulin (mouse anti-alpha-tubulin and Cy5-donkey anti-mouse IgG). These antibodies are available as the CellCiphr HepG2 assay kit (Millipore).Digital images of each well were captured using a Cellomics ArrayScan VTI (Thermo Scientific Cellomics) (0.8 NA objective, 0.63x optical coupler, and XF-93 filter set) at 20x magnification. The images were acquired using the autofocus feature of the ArrayScan instrument, which entails the following steps. First, the camera focuses on channel 1 (Hoechst 33342), where nuclei are identified. Second, a Z offset of 1 um is used for capturing mitochondria (MitoTracker Red). […]

Compound	outcome	AC50
CCCC1COC(Cn2cncn2)(c2ccc(Cl)cc2Cl)O1 (stereo not given)	inactive	–
N#Cc1cc(Br)c(O)c(Br)c1	inactive	–
C#CCOS(=O)OC1CCCCC1Oc1ccc(C(C)(C)C)cc1 (stereo not given)	inactive	–
CCON=C(CC)C1=C(O)CC(c2c(C)cc(C)cc2C)CC1=O (stereo not given)	inactive	–
CC(C)Oc1cc(-n2nc(C(C)(C)C)oc2=O)c(Cl)cc1Cl	inactive	–
Cc1c(F)c(F)c(COC(=O)C2C(/C=C(\Cl)C(F)(F)F)C2(C)C)c(F)c1F (stereo not given)	inactive	–
CCOC(=O)C(Cl)Cc1cc(-n2nc(C)n(C(F)F)c2=O)c(F)cc1Cl (stereo not given)	inactive	–
COC(=O)C(C)Oc1ccc(Oc2ccc(Cl)cc2Cl)cc1 (stereo not given)	inactive	–
CC(C)C1(C)N=C(c2nc3ccccc3cc2C(=O)O)NC1=O (stereo not given)	inactive	–
COc1ccc(C(c2ccc(OC)cc2)C(Cl)(Cl)Cl)cc1	inactive	–
O=C(Nc1ccccc1)Nc1ccnc(Cl)c1	inactive	–
CCc1nn(C)c(C(=O)NCc2ccc(C(C)(C)C)cc2)c1Cl	inactive	–
C=CCC1=C(C)C(OC(=O)C2C(C=C(C)C)C2(C)C)CC1=O (stereo not given)	inactive	–
CC1COC(Cn2cncn2)(c2ccc(Oc3ccc(Cl)cc3)cc2Cl)O1 (stereo not given)	inactive	–
O=C(O)c1nc(Cl)ccc1Cl	inactive	–
CCCCNC(=O)OCC#CI	inactive	54.5 µM (active)
COC(=O)c1ccccc1C(=O)OC	inactive	–
COP(N)(=O)SC (stereo not given)	inactive	–
CCNc1nc(Cl)nc(NC(C)C)n1	inactive	–
CCCCOC(=O)c1ccccc1C(=O)OCCCC	inactive	–

Compound	outcome	AC50
O=C(O)COc1nc(Cl)c(Cl)cc1Cl	inactive	–
COP(=S)(OC)Oc1nc(Cl)c(Cl)cc1Cl	inactive	–
CO/C=C(/C(=O)OC)c1ccccc1Oc1cc(Oc2ccccc2C#N)ncn1	inactive	–
CC(C)(C)c1ccc(CSc2cnn(C(C)(C)C)c(=O)c2Cl)cc1	inactive	–
Oc1ccccc1-c1ccccc1	inactive	–
C=CCC1=C(C)[C@@H](OC(=O)[C@@H]2[C@@H](C=C(C)C)C2(C)C)CC1=O	inactive	–
CCOC(=O)CC(SP(=S)(OC)OC)C(=O)OCC (stereo not given)	inactive	–
CC(Oc1ccc(Cl)cc1Cl)C(=O)O (stereo not given)	inactive	–
CCOc1cc(Oc2ccc(C(F)(F)F)cc2Cl)ccc1[N+](=O)[O-]	inactive	–
CC1=C(C(=O)Nc2ccccc2)SCCO1	inactive	–
CCCCNC(=O)n1c(NC(=O)OC)nc2ccccc21	inactive	–
Fc1ccc(Oc2ccnc3cc(Cl)cc(Cl)c23)cc1	inactive	–
Cc1ccc(-c2c(Cl)nc(C#N)n2S(=O)(=O)N(C)C)cc1	inactive	–
COC(=O)N(OC)c1ccccc1COc1ccn(-c2ccc(Cl)cc2)n1	inactive	–
CNC(=O)ON=CC(C)(C)SC	inactive	–
C=CC1(C)OC(=O)N(c2cc(Cl)cc(Cl)c2)C1=O (stereo not given)	inactive	–
CN(C)C(=S)SSC(=S)N(C)C	inactive	–
OC(c1ccc(Cl)cc1)(c1cncnc1)c1ccccc1Cl (stereo not given)	inactive	–
COc1cnc(OC)n2nc(NS(=O)(=O)c3c(OCC(F)F)cccc3C(F)(F)F)nc12	inactive	–
